# Source: PubChem BioAssay AID1220 (Sanford-Burnham Center for Chemical Genomics, 2008)
# Out of some 190,000 compounds screened, about 1,300 (0.68%) were called active. The list comes from a sample in which actives are over-represented; it also holds similar structures and randomly drawn compounds. Values without a mark were called inactive. No stated cut-off is given here; in the data, active means inhibition above about 50%; inactive means the rest.
# Target: Mannose-6-phosphate isomerase (Homo sapiens) (UniProt P34949)
# Experiment: human PMI inhibitors, high substrate, primary screen, biochemical, fluorescence intensity, high mannose 6-phosphate (AID 1220)
# Conditions: recombinant PMI enzyme, coupled fluorescence intensity; at 20 µM; hits give high values
# Chain of Mannose-6-phosphate isomerase (Homo sapiens) (P34949 whole entry, looked up): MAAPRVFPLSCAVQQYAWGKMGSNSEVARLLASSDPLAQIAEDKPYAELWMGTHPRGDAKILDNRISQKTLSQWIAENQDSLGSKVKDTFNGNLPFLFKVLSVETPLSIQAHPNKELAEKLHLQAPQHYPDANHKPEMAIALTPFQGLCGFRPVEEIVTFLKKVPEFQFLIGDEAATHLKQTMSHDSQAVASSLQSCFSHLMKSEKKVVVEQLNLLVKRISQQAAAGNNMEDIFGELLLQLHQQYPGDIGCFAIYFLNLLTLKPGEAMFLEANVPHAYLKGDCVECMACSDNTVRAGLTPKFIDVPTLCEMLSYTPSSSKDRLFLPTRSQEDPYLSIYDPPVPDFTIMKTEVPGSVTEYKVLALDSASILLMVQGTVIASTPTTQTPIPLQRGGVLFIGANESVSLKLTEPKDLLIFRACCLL
row,SMILES,inhibition
1,CCc1ccc(OCC(=O)OCC(=O)c2ccc3c(c2)NC(=O)CO3)cc1,5%
2,CCOC(=O)C1=C(C)N(C)C(=O)NC1c1c(C)nn(-c2ccccc2)c1C (configuration not stated),1.3%
3,CC(=O)Nc1nc(C(=O)O)cs1,6.8%
4,COc1ccc(NC(=O)c2ccco2)cc1NC(=O)c1ccco1,4.5%
5,O=C(O)COc1ccc(/C=N/NC(=O)C2CCCN2S(=O)(=O)c2ccc(Cl)cc2)cc1 (configuration not stated),-3.5%
6,Cc1ccc2[nH]c3c(c2c1)CCC3=O,15.5%
7,CCN(CC)C(=S)SSC(=S)N(CC)CC,0.3%
8,O=C(O)CCCN1C(=O)/C(=C\c2ccco2)SC1=S,60.3% (active)
9,Cc1cccc(C)c1NC(=O)CSc1nnc(Cc2ccccc2)o1,-13.2%
10,Cc1cc(N2CCN(C)CC2)nc2ccc(NC(=S)NCCCN3CCc4ccccc4C3)cc12,58.5% (active)
11,N#C/C(=C\c1ccc(-c2ccc(F)cc2)o1)C(=O)Nc1nc(-c2cccs2)cs1,30.8%
12,Cc1cccc(C(=O)NC(NCCc2ccccc2)C(Cl)(Cl)Cl)c1 (configuration not stated),1.5%
13,COc1ccccc1/C=N/NC(=O)c1ccccc1Cl,2.7%
14,Cc1cc(C(=O)Nc2ccccc2C#N)n(-c2ccccc2)n1,1.2%
15,COc1ccc(OC)c(NC(=O)N[C@@H](Cc2ccccc2)C(=O)O)c1,8.2%
16,O=C(O)Cn1c2c(c3ccccc31)CCCC2,58.5% (active)
17,CC1(C)CC(=O)C2=C(C1)Nc1ccccc1NC2c1cccnc1 (configuration not stated),-11.6%
18,O=C(Oc1cccc2cccnc12)c1ccc2c(c1)OCCO2,29.5%
19,COc1ccc(C(O)c2nccn2C)cc1 (configuration not stated),9.1%
20,O=[N+]([O-])c1ccc2nc(NCCCO)nc(-c3ccccc3)c2c1,-39.7%
21,O=C(CCCCCn1c(=S)[nH]c2ccccc2c1=O)NCc1ccc2c(c1)OCO2,-9.7%
22,COc1ccc(OC)c(N=c2ssnc2Cl)c1,67.4% (active)

row,SMILES,inhibition
1,CN(C)c1ccc(N=Cc2nc(-c3ccccc3)oc2O)cc1,31%
2,O=C(CN1C2CCCC1CC(NC(=O)c1ccccc1)C2)Nc1nccs1 (configuration not stated),-12.4%
3,COc1ccc(OC)c(NC(=S)N2CCC(C(O)(c3ccccc3)c3ccccc3)CC2)c1,17.9%
4,CCOC(=O)/C(C#N)=C/c1ccc(SC)cc1,-6.5%
5,CC(C)(C)C1=CC(=Nc2ccccc2N)C=C(C(C)(C)C)C1=O,-7.5%
6,O=S(=O)(c1ccc(Cl)cc1)N1CCN(c2ccc(N3CCOCC3)nn2)CC1,-2.7%
7,CN1C(=O)c2ccc(NC(=S)NC(=O)C(C)(C)C)cc2C1=O,8.4%
8,Cc1ccc(NC2=C/C(=N/S(=O)(=O)c3cccs3)c3ccccc3C2=O)cc1,47.9%
9,COc1ccccc1NC(=O)NCC(c1ccco1)N1CCCCC1 (configuration not stated),0.2%
10,COc1ccc(NC(=O)CC2C(=O)N(C)C(=S)N2CCc2ccccc2F)cc1 (configuration not stated),8.1%
11,CC(C)(C)c1ccc(NC(=O)COC(=O)CCN2C(=O)c3cccc([N+](=O)[O-])c3C2=O)cc1,3.2%
12,Cc1ccc(CSC2=NCCN2C(=O)C2CC2)cc1,-1.1%
13,O=C(NCc1cccnc1)NC1CCCN1S(=O)(=O)c1ccc(Cl)cc1 (configuration not stated),-3.5%
14,Cc1oc(/N=C/c2ccc(O)cc2O)c(C#N)c1C,8.5%
15,O=C1C(Cl)=C(NCCN2CCCCC2)C(=O)c2ccccc21,54.3% (active)
16,COc1ccc(OCC(=O)N/N=C/c2ccsc2)cc1,17.2%
17,Cc1ccc(OCCn2c(Br)nc3c2c(=O)n(C)c(=O)n3C)cc1,52.7% (active)
18,CC(=O)N(c1c(C)n(C)n(-c2ccccc2)c1=O)C1(C(=O)NC2CCCCC2)CCCCC1,1.3%
19,CN(C)C(=O)C[n+]1cccc(/C=N/O)c1,-5.5%
20,COc1ccc(-c2csc(/C(C#N)=C\c3ccc(OC)c([N+](=O)[O-])c3)n2)cc1,3.4%
21,COc1ccc(S(=O)(=O)CCC(=O)N2CCN(c3ccc(F)cc3)CC2)cc1,-1.5%
22,CCOC(=O)c1nn(-c2ccc(C)c(C)c2)cc1O,12.2%

row,SMILES,inhibition
1,CCC(=O)Nc1cccc(NC(=O)CSc2nnc(-c3ccc(NS(C)(=O)=O)cc3)n2CC)c1,-2.3%
2,CCCCc1c(C)nc2ccccc2c1SCCC#N,-31.5%
3,Cc1ccc(NC(=O)CS(=O)CC(=O)NCCCN(C)c2ccccc2)cc1 (configuration not stated),11.5%
4,CCOc1ccc(C(NC(=O)/C=C/c2ccco2)c2ccc(OC)c(OC)c2)cc1 (configuration not stated),10.3%
5,O=C(Oc1cccc2c(OC(=O)N3CCOCC3)cccc12)N1CCOCC1,2.4%
6,Cn1c(Cn2c(=O)sc3ccccc32)nnc1SCC(=O)Nc1ccccc1F,0.2%
7,C=CCNC(=S)Nc1cccc2ccccc12,14.3%
8,Cc1cccc(OCC(=O)Nc2ccc3nc(C)sc3c2)c1,-10.9%
9,COc1cc(/C=C(/NC(=O)c2ccccc2)C(=O)Nc2ccccc2)c([N+](=O)[O-])cc1OC,27.2%
10,O=C(/C=C/c1cccs1)NC1CCS(=O)(=O)C1 (configuration not stated),54.7% (active)
11,O=C(N/N=C/c1ccc(-c2cccc([N+](=O)[O-])c2)o1)[C@H]1C[C@@H]1c1ccccc1,8.6%
12,NC(=O)Cc1ccc(C(=O)c2ccccc2F)s1,-7%
13,O=C(NC1CCCCC1)N1CCC(c2nc3ccccc3[nH]2)CC1,1.1%
14,CCOc1cc2[nH]c(=S)n(C3CC3)c(=O)c2cc1OCC,2.9%
15,O=C1/C(=C\c2ccco2)SC(=S)N1c1ccccc1,51.3% (active)
16,Cn1c(=O)n(Cc2ccc(Cl)cc2)c(=O)c2c1nc1n2CCN1Cc1ccco1,7.4%
17,CC1=C(C(=O)Nc2ccccc2)C(c2ccccc2[N+](=O)[O-])NC(=O)N1 (configuration not stated),53.3% (active)
18,O=c1[nH]c2cc3c(cc2cc1C(c1nnnn1C1CCCC1)N1CCCc2ccccc21)OCCO3 (configuration not stated),27.2%
19,CCOC(=O)c1cc2c(ccn2C)n1CC(=O)N(C)C,44.7%
20,Cc1nnc(NC(=O)CSc2nccn2C)s1,-2.9%
21,CCOC(=O)C(C(=O)OCC)c1cc(Br)c2noc3c2c1C(=O)c1ccccc1-3,52.1% (active)
22,O=C(CNCc1ccccn1)Nc1cc(S(=O)(=O)N2CCCCC2)ccc1Cl,55.4% (active)

row,SMILES,inhibition
1,COc1ccc(-n2c(N)c(C(=O)NCC3CCCO3)c3nc4ccccc4nc32)c(OC)c1 (configuration not stated),45%
2,COc1ccc(N2CSC3=C(C#N)C(c4cc(OC)ccc4OC)CC(=O)N3C2)c(OC)c1 (configuration not stated),55.5% (active)
3,Cn1c(=O)[nH]c(=O)c2c1nc(N1CCOCC1)n2CC(O)COc1ccc2ccccc2c1 (configuration not stated),6.5%
4,COc1ccccc1NC(=O)NS(=O)(=O)c1ccc(C)cc1,1.2%
5,O=C(CSCc1nc2ccccc2[nH]1)Nc1ccc(Oc2ccccc2)cc1,10.1%
6,O=C1C=C(NCc2ccccc2)c2ccccc2C1=O,7.9%
7,Cc1noc(C)c1Cn1nc(C(=O)O)c2ccccc2c1=O,1.4%
8,COc1ccc(C(CC(=O)Nc2cc([N+](=O)[O-])ccc2OC)c2ccccc2)cc1 (configuration not stated),54.1% (active)
9,COc1cc(OC)c(-c2nnc3n(CCc4ccccc4)c(=O)c4ccccc4n23)cc1OC,10.4%
10,CC1CCC/C(=C\Nc2ccc(O)cc2)C1=O (configuration not stated),57.1% (active)
11,COc1cc(/C=C2\SC(c3ccc(C)cc3)=NC2=O)cc(OC)c1O,26.7%
12,O=C(NCc1ccc(Cl)cc1)c1ccc(-c2ccccc2C(F)(F)F)o1,2.3%
13,Cc1onc(-c2c(F)cccc2Cl)c1C(=O)N1CCCc2ccccc21,4.2%
14,CCCC1CCC(=NNC(=O)OC(C)(C)C)CC1 (configuration not stated),2.1%
15,CCCCOc1ccc(C(=S)N2CCC(C(N)=O)CC2)cc1,9.1%
16,CN(C(=O)c1c(Br)cnn1C)C12CC3CC(CC(C3)C1)C2,-2.3%
17,CCNCc1ccc(OCc2ccccc2F)c(OC)c1,-4.4%
18,O=C(CN1C(=O)S/C(=C\c2ccc(O)cc2)C1=O)c1ccccc1,12.5%
19,CCc1ccc(NC(=S)Nc2cccc3cnccc23)cc1,51.5% (active)
20,c1ccc(OCCCc2nc(-c3cccnc3)no2)cc1,-2.4%
21,CCN(CC)C(=O)CSc1nc(O)c(Cc2ccccc2)c(=O)n1-c1ccccc1,-5.3%
22,C=CCn1c(COc2ccccc2F)nnc1SCCN1C(=O)c2ccccc2C1=O,10.7%

row,SMILES,inhibition
1,COc1ccccc1C(=O)NNC(=O)c1ccccc1F,-3.9%
2,COc1ccc(-c2csc(Cc3nnc(N4CCOCC4)n3-c3ccccc3)n2)cc1OC,-41%
3,COc1ccc(C2=Nc3cccc4cccc(c34)N2)cc1,53.1% (active)
4,Cc1cc(NN)nc(NS(=O)(=O)c2ccccc2)n1,5%
5,COc1ccccc1C(=O)Nc1nc(N)n(-c2ccccc2)n1,-3.7%
6,N#Cc1c(N2CCCCC2)nc(N)c2c(N)nc3c(c12)CC(c1ccccc1)O3 (configuration not stated),56.5% (active)
7,CC(C)NC1=C(Cl)C(=O)c2ccccc2C1=O,-32%
8,Cc1cc(C)nc(N(C#N)S(=O)(=O)c2ccc(Br)cc2)n1,-3.3%
9,Cc1ccc(Oc2ccc(Cl)cc2N)cc1,-7.7%
10,CN(C(=O)c1cccnc1)c1nnc(-c2ccccn2)s1,2%
11,Clc1cccc(OCCn2cncn2)c1Cl,-4.8%
12,O=C(O)C1Sc2[nH]c(=O)sc2C2c3cc(Cl)ccc3OC(=O)C12 (configuration not stated),63.5% (active)
13,COc1cc(OC)cc(C(=O)NC(C(=O)O)C23CC4CC(CC(C4)C2)C3)c1 (configuration not stated),-4.9%
14,O=C(C1CCCCC1)N1CCN(S(=O)(=O)c2ccc(Br)cc2)CC1,1.8%
15,O=C(NC1CC1)C1=C[C@H](c2csc3ccccc23)C[C@H](OCCCCO)O1,1.4%
16,COc1ccc(/C=C/C(=O)OCCCN(C)C)cc1,-6.3%
17,COCCn1c(=O)c2c(nc3n2CCN3c2ccc(C)cc2)n(C)c1=O,0.4%
18,C=CCn1c(N)c(C(=O)NCC2CCCO2)c2nc3ccccc3nc21 (configuration not stated),57% (active)
19,O=C(NCCn1ccc2ccccc21)C1CCCCC1,1.5%
